3CLpro inhibitor = SARS-CoV 3CLpro protease inhibition. P0C6X7. recombinant SARS-CoV 3CLpro, quenched FRET peptide cleavage. inhibition, % at 6 µM. 290,000 tested, 0.14% active. AID 1706; in the data active = inhibition above about 12%
Bead autofluor = compound fluorescence in toxin protease inhibitor counterscreen; compound autofluorescence counterscreen, microsphere flow cytometry; stronger effect = higher value; fluorescence intensity (test concentration not listed); 360,000 tested, 3.1% active; AID 624483; in the data active = fluorescence intensity above about 16000; inconclusive = no clear call, values can overlap the other calls
Anthrax LF inh2 = blocks Bacillus anthracis lethal factor protease; inhibition, % at 10 µM; AID 588501; multiplex microsphere protease cleavage assay, LF; P15917; 360,000 tested, 0.12% active; also: plate controls were buffer without enzyme for full effect and enzyme alone for no effect
BoNT F protease = BoNT F light chain protease inhibition; 360,000 tested, 0.22% active; Multiplex microsphere protease cleavage assay, flow cytometry; inhibition, % at 10 µM; in the data active = inhibition above about 35%, passing the limit was not always enough; inconclusive = no clear call, values can overlap the other calls; also: plate controls were buffer without enzyme for full effect and enzyme alone for no effect
VHR inh abs = inhibitors of human VHR1 phosphatase (DUSP3); P51452; recombinant VHR phosphatase, pNPP absorbance; inhibition, % at 13.3 µM; 290,000 tested, 0.52% active; AID 1654; in the data active = inhibition above about 50%
BoNT-A LC inh2 = BoNT A light chain protease inhibition; inhibition, % at 10 µM; AID 588499; multiplex microsphere protease substrate cleavage, flow cytometry; 360,000 tested, 0.17% active; also: plate controls were buffer without enzyme for full effect and enzyme alone for no effect
Starred values were filed as active, the others as inactive; ? = inconclusive; . = no result given. Most compounds without a hit are left out; they make up all but 3.9% or so of the library. Rule as the data show it, unless noted: active = inhibition above about 30%; inconclusive = no clear call, values can overlap the other calls; inactive = below that.

SMILES	3CLpro inhibitor	Bead autofluor	Anthrax LF inh2	BoNT F protease	VHR inh abs	BoNT-A LC inh2
O=C(NCC1CCCO1)C(c1ccc(F)cc1)N(C(=O)Cn1nnc(-c2ccc(F)cc2)n1)c1cccc(O)c1 (stereo not given)	11	3388	-1	0	47	0
O=C(Nc1ccc(F)c(Cl)c1)C1Cc2c(-c3ccc4c(c3)OCO4)ccnc2O1 (stereo not given)	.	3458	1	-7	.	0
Cc1cc(C(=O)NCCC2=CCCCC2)c(C)o1	0	16581*	0	0	4	0
Cn1c(=O)c2c(ncn2CCCc2ccccc2)n(C)c1=O	2	20359*	-13	4	41	3
COc1ccc(S(=O)(=O)N2CCCOC2CNC(=O)C(=O)NC2CCCC2)cc1 (stereo not given)	-2	4431	-6	4	76	1
O=C(Nc1ccccc1C(=O)NCCc1ccccc1)c1ccco1	6	2599	-1	1	21	0
Cc1ccc(OCc2ccc(C(=O)Nc3c(C)nn(Cc4c(F)c(F)c(F)c(F)c4F)c3C)o2)c([N+](=O)[O-])c1	5	23883*	-1	-2	-3	0
O=c1[nH]c(N/N=C\c2ccc(F)cc2)nc2ccccc12	-1	2006	-1	-1	57*	0
O=C(NCCc1cccc(F)c1)/C(=C/c1cccnc1)NC(=O)c1ccccc1	1	2050	-2	-2	4	0
CCOC(=O)c1c(NC(=O)COC(=O)c2cc(OC)c(OC)cc2[N+](=O)[O-])sc(C)c1C	3	2517	1	-1	1	1
COCCNC(=O)CN(Cc1ccc(Cl)cc1)S(C)(=O)=O	2	20349*	0	0	10	1
CC(=O)Nc1cccc(Oc2cnc3ccccc3n2)c1	-1	18766*	-16	2	1	3
CC(NC(=O)COC(=O)c1cc(S(=O)(=O)N2CCOCC2)ccc1F)c1ccccc1 (stereo not given)	.	3510	-3	-9	.	0
CCn1c2ccccc2c2cc(NC(=O)CSc3nnc(-c4ccccc4OC)n3N)ccc21	2	17821*	0	-9	32	?
CC(Oc1ccc(Cl)cc1Cl)C(=O)Nc1ccc(S(=O)(=O)Nc2cnc3ccccc3n2)cc1 (stereo not given)	6	.	.	.	-11	.
CCOC(=O)c1ccc(NC(=O)Nc2cc(C)on2)cc1	-3	16267*	-3	1	3	0
CCN1CCN(C(CNS(=O)(=O)c2ccc(C)cc2)c2cccnc2)CC1 (stereo not given)	2	4358	-2	-1	51*	-1
CN(Cc1ccccc1)Cc1nc2c([nH]1)c(=O)[nH]c(=O)n2C	1	16968*	-3	-2	21	-1
CC1CCCCN1S(=O)(=O)c1ccc(NC(=O)c2cccc(-n3cnnn3)c2)cc1 (stereo not given)	-4	8266	-12	18	-2	2
COc1cc(C)c(S(=O)(=O)N2CCN=C2c2ccccc2)cc1C	4	2399	-1	3	-4	1
Cn1c(=O)oc2cc(S(=O)(=O)N3CCN(c4ccc(F)cc4)CC3)ccc21	6	3649	-3	-1	6	0
COc1ccc(Nc2nc(N)nc(C(F)(F)F)n2)c(OC)c1	6	17527*	-9	6	-11	6
C[C@H]1CN=C(N(C)C)N1CC1CCC(C(C)(C)C)CC1 (stereo not given in full)	.	4258	4	-2	.	-1
CC(C)(C)c1csc(N(CCC#N)CCC#N)n1	2	16153*	-5	1	0	0
CC(C)(C)NC(=O)NC(=O)COC(=O)CCCc1c[nH]c2ccccc12	3	24864*	-3	-9	10	-3
SMILES	3CLpro inhibitor	Bead autofluor	Anthrax LF inh2	BoNT F protease	VHR inh abs	BoNT-A LC inh2
COC(=O)[C@@H](NC(=O)NCCC1=CCCCC1)C(C)C	0	4832	-18	?	9	?
CCOC(=O)C1=C(COC(=O)CNS(=O)(=O)c2ccc(C)c(C)c2)NC(=O)NC1C (stereo not given)	.	3425	0	0	.	0
CCOC(=O)C1=C(C)NC(=O)NC1c1ccsc1 (stereo not given)	6	3266	-9	-3	25	0
Nc1c(C(=O)NCc2ccccc2)nnn1Cc1ccccc1	0	4719	-13	-11	21	-2
Cc1cc(NC(=O)c2cnn3c(C(F)(F)F)cc(-c4ccc(Br)cc4)nc23)no1	-9	23282*	-1	-1	27	0
CCOc1ccc(CCNC(=O)CCCN2C(=O)c3ccccc3C2=O)cc1OCC	-3	21585*	-1	2	-9	?
CCCCC1CCC(C(=O)Nc2ccccc2)CC1 (stereo not given)	1	16463*	-2	-1	15	?
Cc1ccc(NC(=O)c2ccccc2O)cc1	-4	2974	3	2	54*	0
CCN(CC(=O)NCCc1ccc(S(N)(=O)=O)cc1)Cc1ccccc1	-3	5029	-3	-16	-29	-4
O=C(C1CCN(S(=O)(=O)c2ccc(F)cc2)CC1)N1CCCC(C(F)(F)F)C1 (stereo not given)	.	6362	0	2	.	1
CC(C)n1cc(CNC(=O)C2CCC(=O)N(Cc3ccccc3F)C2)cn1 (stereo not given)	2	6466	0	-8	27	0
COc1ccc(CNc2nc(NC(C)=O)nn2-c2ccccc2)cc1	-4	3572	10	-24	0	1
COC(=O)c1c(C(=O)OC)c(-c2ccc(C)cc2)n2c1CCC2	-1	24446*	0	-7	17	-5
O=C1/C(=C/c2cccc([N+](=O)[O-])c2)CSc2ccc(Cl)cc21	1	3778	30*	?	27	?
O=C(O)C1OC2OC3(CCCCC3)OC2C2OC3(CCCCC3)OC12 (stereo not given)	3	2111	-1	36*	17	3
Cc1cccc(N2C(=O)/C(=C/c3cccnc3)SC2=S)c1	2	3039	10	8	21	0
O=C(CNCc1ccc(Cl)cc1)Nc1cc(S(=O)(=O)N2CCCC2)ccc1Cl	.	6344	1	-9	.	0
CCOC(=O)C1=CN(C(C)C)CCC1=O	.	2986	-2	-2	.	0
Cn1ncc2c(N3CCN(c4ccccc4F)CC3)ncnc21	1	16585*	3	3	10	?
COc1cc(C(=O)NN2C(=O)NC3(CCC(C)CC3)C2=O)ccc1OC(F)F (stereo not given)	.	8829	-7	3	.	0
C[C@@H]1[C@H](O)C[C@@]23COC(=O)C2=CCCC3[C@@]1(C)CCC1COC(=O)C1 (stereo not given in full)	.	4433	-2	-11	.	-1
CC(=O)c1cc(F)c(N2CCN(c3ccc([N+](=O)[O-])cc3F)CC2)cc1C	0	20270*	-6	-4	-4	-2
CC(C)c1cc(C(=O)Nc2cccc(Cl)c2)no1	6	18450*	-12	14	-26	14
